Measured values reported in PubChem BioAssay (NCATS).
Results filed as inconclusive are left out. Activity calls are given as the source filed them. Unless noted, calls follow the shape of the dose curve; as a rule, active = well fitted curve in either direction with a large enough effect (not every such curve was filed as active); inconclusive = small, poorly fitted or top-dose-only effect, or another doubt; inactive = flat fitted curve, though single readings scatter.

Columns and labels:
[1] = target: Lysosomal acid glucosylceramidase (Homo sapiens) (UniProt P04062); experiment: Glucocerebrosidase-p2 (AID 348; in the data active = potency below about 10 µM; also: potency is read from the fitted curve at half-maximal effect); settings: purified GBA, blue fluorogenic substrate, 40 min
How it was run: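 Compounds titrated from 0.6 nM upwards against 0.2 nM enzyme in pH 5.9 citric acid/KH2PO4, taurocholate, tween-20; blue fluorogenic substrate 80 uM, 40 min room temperature, stopped and read Ex 365/Em 440 for AC50.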

[2] = AP1 Signaling Pathway (AID 357); settings: ME-180 AP-1-bla reporter, EGF-induced, beta-lactamase ratio, 5 h; at 7.69 µM (top of the series) unless noted;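 also: ME-180 reporter cells stimulated with EGF at its EC50 level; % is scaled to controls: 0 for no effect and ±100 for the full control effect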
How it was run: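 Read-out was the 460nm/530nm emission ratio (excitation 405nm) after CCF4 loading for 2.5 hours at room temperature. Cells carried an AP-1-driven beta-lactamase reporter, were stimulated with EC50 EGF plus compound for 5 hours, and AC50 values came from titrations.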

[3] = NFAT Signaling Pathway (AID 444); settings: Jurkat NFAT-bla M1, carbachol, beta-lactamase ratio, 5 h; at 7.69 µM (top of the series) unless noted;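 also: carbachol stimulus at about its EC50 of 1 µM final; % is scaled to controls: 0 for no effect and ±100 for the full control effect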
How it was run: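 Jurkat cells with NFAT-driven β-lactamase reporter and co-expressed M1 receptor, stimulated with carbachol (final 1 uM, ~EC50), compound titration, 5 h at 37 °C. CCF4 loaded 1 h at RT; 460/530 nm ratio gave %activity and AC50.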

[4] = Stat Signaling Pathway (AID 446); settings: ME-180 SIE beta-lactamase reporter, IL-6 stimulated, 5 h; at 7.69 µM (top of the series) unless noted;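 also: ME-180 cervical cancer cells given 40 pM IL-6 alongside compound; SIE-controlled beta-lactamase reporter measured as 460/530 nm FRET emission ratio; % is scaled to controls: 0 for no effect and ±100 for the full control effect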
How it was run: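 ME-180 cells carrying a SIE-driven beta-lactamase reporter are stimulated with 40 pM IL-6 for 5 h at 37C in the presence of compound. The 460/530 nm FRET substrate ratio is read after 2.5 h at RT. Data are normalised to 300 pM IL-6 and to 125 nM JAK inhibitor controls.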

[5] = target: Glucocorticoid receptor (Homo sapiens) (UniProt P04150); experiment: GR-EFC Redistribution (AID 451; calls by dose curve; also: potency is read from the fitted curve at half-maximal effect); settings: CHO-K1 GR-EFC translocation, beta-gal luminescence, 2 h
How it was run: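 CHO-K1 cells expressing nuclear EA and GR-ED fragments of b-gal; compounds titrated up to 46 uM final, 2 h at 37 C. GR nuclear translocation read as complemented b-gal luminescence after 1 h RT detection.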

[6] = target: Mitogen-activated protein kinase 10 (Mus musculus) (UniProt Q61831); experiment: JNK3 AlphaScreen Assay (AID 530); settings: JNK3 lysate, c-Jun phosphorylation; series mostly up to 57.1 µM;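 also: kinase came from lysate of stimulated human HepG2 cells; signal reports phosphorylation of biotinylated GST-cJun 1-79 at Ser73 with 10 µM ATP; % is scaled to controls: 0 for no effect and ±100 for the full control effect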
How it was run: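 qHTS format: compounds tested as titrations against IL-1beta/TNF-alpha-activated HepG2 lysate JNK3 with biotin-GST-cJun substrate and 10 uM ATP at room temperature. Loss of anti-phospho-cJun AlphaScreen signal indicates inhibition.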

[7] = target: 3',5'-cyclic-AMP phosphodiesterase 4B (Homo sapiens) (UniProt Q07343); experiment: qHTS Assay for Inhibitors of PDE-IV (AID 607; active = well fitted activation curve with a large enough effect in the main read-out, with a control signal flat, not every such curve was filed as active; also: % of control where 0% means no effect); settings: HEK293 ACTOne CNG channel cells, membrane potential fluorescence; series mostly up to 22.9 µM
How it was run: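 HEK293 ACTOne cells with CNG channel (1000/well), endogenous PDE4; membrane potential dye, compounds up to 22.9 uM final. Fluorescence Ex 535/Em 590; RO 20-1724 (100 uM final) as reference.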

[8] = qHTS Assay for Lipid Storage Modulators (AID 1519; calls by dose curve); settings: Drosophila S3 cells, BODIPY lipid droplet/cell ratio, laser cytometry, cells loaded with oleic acid; for activity change, negative = inhibition: at 57.5 µM (top of the series)
How it was run: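 Cells seeded at 5,000 per well were treated with compounds over a concentration series and loaded with oleic acid (400 uM, as added). Lipid droplet fluorescence (488 nm excitation, 500-530 nm channel) was read by laser-scanning cytometry and normalized to 20 uM Triacsin C.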

[9] = Primary qHTS for small molecule stabilizers of the endoplasmic reticulum resident proteome: Secreted ER Calcium Modulated Protein (SERCaMP) assay (AID 1508630; active = well fitted curve in the direction sought with a large enough effect; an effect the other way counts as inactive or inconclusive; also: % is scaled to controls: 0 for no effect and ±100 for the full control effect); settings: SH-SY5Y GLuc-SERCaMP (Gaussia luciferase released on ER calcium loss) secretion, thapsigargin, luminescence; series mostly up to 38.4 µM
How it was run: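 GLuc-SERCaMP-expressing SH-SY5Y cells, pretreated 16 h with compound, are challenged with thapsigargin to empty ER calcium stores; after 4 h, coelenterazine is added directly to the medium and luminescence is imaged.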

[10] = target: Cytochrome P450 3A4 (Homo sapiens) (UniProt P08684); experiment: qHTS Assay for Activators of Cytochrome P450 3A4 (AID 885; active = well fitted curve in the direction sought with a large enough effect; an effect the other way counts as inactive or inconclusive; also: nearly all actives have a fitted effect of over 65% in size; also: potency is read from the fitted curve at half-maximal effect); settings: recombinant CYP3A4, Luciferin-PPXE luminescence, 60 min; series mostly up to 57.1 µM
How it was run: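 Human CYP3A4 (20 nM) with Luciferin-PPXE at 25 uM (its KM) in 200 mM KPO4; 10 min compound preincubation, then NADPH regeneration and 60 min reaction at RT. Luciferin read by luminescence; normalized to 57 uM ketoconazole full inhibition.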

[11] = target: Cytochrome P450 2D6 (Homo sapiens) (UniProt P10635); experiment: qHTS Assay for Inhibitors and Substrates of Cytochrome P450 2D6 (AID 891; active = well fitted curve in the direction sought with a large enough effect; an effect the other way counts as inactive or inconclusive; also: potency is read from the fitted curve at half-maximal effect; nearly all actives have a fitted effect of over 60% in size); settings: recombinant CYP2D6, luciferin-ME EGE luminescence; series mostly up to 57.1 µM
How it was run: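 Human CYP2D6 (5 nM) with 30 uM Luciferin-ME EGE (at Km) in 100 mM KPO4, compound preincubated 10 min, then NADPH regeneration system for 60 min at room temperature. Luciferin read by luminescence; normalized to 1.43 uM quinidine.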

[12] = measured here: cell count channel max response
[13] = measured here: lipid channel max response

Lysosomal acid glucosylceramidase (Homo sapiens), sequence (P04062 whole entry, looked up): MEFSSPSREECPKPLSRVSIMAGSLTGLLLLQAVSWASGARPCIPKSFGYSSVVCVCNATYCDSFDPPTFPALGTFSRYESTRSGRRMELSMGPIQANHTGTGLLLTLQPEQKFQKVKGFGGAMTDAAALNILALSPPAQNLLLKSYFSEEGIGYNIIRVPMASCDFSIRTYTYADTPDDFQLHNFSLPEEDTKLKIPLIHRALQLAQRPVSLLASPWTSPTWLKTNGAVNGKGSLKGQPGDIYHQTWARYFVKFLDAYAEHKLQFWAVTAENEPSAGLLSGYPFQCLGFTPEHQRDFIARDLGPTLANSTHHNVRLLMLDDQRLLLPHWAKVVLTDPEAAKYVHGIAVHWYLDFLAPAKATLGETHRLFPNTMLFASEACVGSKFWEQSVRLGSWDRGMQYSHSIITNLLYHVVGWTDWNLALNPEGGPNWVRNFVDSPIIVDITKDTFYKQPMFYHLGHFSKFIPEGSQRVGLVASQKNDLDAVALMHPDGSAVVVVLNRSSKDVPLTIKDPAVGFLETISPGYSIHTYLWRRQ
Glucocorticoid receptor (Homo sapiens), sequence (P04150 whole entry, looked up, the tested form may be a part): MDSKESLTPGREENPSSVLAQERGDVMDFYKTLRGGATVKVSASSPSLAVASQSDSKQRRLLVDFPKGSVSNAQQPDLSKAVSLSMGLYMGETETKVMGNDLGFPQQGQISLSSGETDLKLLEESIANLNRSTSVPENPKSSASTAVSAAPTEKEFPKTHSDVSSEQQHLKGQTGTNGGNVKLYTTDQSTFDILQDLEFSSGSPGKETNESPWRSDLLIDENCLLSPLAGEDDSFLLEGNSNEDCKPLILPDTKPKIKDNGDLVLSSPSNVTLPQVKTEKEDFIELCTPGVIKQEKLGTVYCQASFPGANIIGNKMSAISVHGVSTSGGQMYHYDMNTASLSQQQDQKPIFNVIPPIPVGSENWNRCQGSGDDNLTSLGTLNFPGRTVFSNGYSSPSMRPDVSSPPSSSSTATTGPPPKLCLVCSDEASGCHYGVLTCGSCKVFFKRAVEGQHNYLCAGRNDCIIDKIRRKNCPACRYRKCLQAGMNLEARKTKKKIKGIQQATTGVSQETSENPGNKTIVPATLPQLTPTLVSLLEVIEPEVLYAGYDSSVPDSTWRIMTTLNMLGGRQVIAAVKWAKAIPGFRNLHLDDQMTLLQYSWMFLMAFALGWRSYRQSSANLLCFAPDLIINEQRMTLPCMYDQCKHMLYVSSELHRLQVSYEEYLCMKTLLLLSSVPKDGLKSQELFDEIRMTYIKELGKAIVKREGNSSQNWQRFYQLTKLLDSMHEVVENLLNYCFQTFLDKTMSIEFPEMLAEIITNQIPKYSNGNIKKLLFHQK
3',5'-cyclic-AMP phosphodiesterase 4B (Homo sapiens), sequence (Q07343 whole entry, looked up): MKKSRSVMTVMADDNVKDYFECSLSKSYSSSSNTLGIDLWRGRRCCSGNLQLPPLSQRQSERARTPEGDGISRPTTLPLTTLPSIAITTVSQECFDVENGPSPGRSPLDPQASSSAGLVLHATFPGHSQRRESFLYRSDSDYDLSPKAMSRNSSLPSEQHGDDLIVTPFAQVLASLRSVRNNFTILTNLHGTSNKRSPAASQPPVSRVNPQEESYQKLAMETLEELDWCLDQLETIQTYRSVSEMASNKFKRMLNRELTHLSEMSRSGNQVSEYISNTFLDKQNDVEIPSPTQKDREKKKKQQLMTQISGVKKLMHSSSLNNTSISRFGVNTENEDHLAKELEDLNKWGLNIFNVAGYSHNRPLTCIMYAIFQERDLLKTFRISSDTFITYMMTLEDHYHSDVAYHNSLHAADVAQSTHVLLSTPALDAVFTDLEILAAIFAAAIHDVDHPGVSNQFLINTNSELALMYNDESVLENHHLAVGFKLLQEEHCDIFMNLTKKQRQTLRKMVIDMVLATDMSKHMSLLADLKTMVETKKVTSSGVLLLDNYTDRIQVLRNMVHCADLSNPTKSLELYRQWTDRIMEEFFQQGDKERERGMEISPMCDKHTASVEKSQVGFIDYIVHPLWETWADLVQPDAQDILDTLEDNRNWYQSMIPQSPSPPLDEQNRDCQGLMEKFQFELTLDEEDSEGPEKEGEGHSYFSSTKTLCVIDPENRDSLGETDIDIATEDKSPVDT
Cytochrome P450 3A4 (Homo sapiens), sequence (P08684 whole entry, looked up): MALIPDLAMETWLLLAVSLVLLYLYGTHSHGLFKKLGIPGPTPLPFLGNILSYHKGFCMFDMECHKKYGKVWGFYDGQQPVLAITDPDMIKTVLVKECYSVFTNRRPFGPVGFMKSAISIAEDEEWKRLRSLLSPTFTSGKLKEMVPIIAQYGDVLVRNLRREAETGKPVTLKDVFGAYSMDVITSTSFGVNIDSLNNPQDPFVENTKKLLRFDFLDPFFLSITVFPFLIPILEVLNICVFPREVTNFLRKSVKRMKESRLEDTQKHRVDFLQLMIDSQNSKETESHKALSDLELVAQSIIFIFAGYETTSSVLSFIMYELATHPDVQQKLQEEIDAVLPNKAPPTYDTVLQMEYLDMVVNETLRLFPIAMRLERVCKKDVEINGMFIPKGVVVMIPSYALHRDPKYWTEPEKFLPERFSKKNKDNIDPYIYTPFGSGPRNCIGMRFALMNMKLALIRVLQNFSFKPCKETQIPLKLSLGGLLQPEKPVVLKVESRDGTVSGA
Cytochrome P450 2D6 (Homo sapiens), sequence (P10635 whole entry, looked up): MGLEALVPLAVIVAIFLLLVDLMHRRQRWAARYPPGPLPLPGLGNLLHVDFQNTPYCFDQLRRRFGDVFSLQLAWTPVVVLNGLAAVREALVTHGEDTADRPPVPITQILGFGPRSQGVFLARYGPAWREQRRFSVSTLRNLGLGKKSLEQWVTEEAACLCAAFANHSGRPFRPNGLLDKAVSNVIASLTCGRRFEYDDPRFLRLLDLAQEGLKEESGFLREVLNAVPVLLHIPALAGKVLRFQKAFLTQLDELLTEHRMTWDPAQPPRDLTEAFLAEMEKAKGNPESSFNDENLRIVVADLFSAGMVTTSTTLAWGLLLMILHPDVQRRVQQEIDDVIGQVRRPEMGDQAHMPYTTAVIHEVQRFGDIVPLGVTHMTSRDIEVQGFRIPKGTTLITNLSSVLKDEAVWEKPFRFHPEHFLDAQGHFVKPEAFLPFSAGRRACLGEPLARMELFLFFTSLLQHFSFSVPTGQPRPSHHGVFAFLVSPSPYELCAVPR

Structure (SMILES)	Potency [1]	activity change, negative = inhibition [2]	activity change, negative = inhibition [3]	activity, negative = inhibition [4]	Potency [5]	Potency [6]	Potency [7]	activity change, negative = inhibition [8]	max response [8, 12]	max response [8, 13]	outcome [9]	Potency [10]	Potency [11]
O=C(c1csnn1)N1CCC[C@@]2(CCN(Cc3cc(C(F)(F)F)cc(C(F)(F)F)c3)C2)C1	> 11.4 µM (inactive)	-0.847% (inactive)	2.05% (inactive)	-8.74% (inactive)	> 46 µM (inactive)	inactive	inactive	5.01% (inactive)	20.3%	22.1%	inactive	–	–
Cc1noc(C)c1C(=O)N1CCC[C@@]2(CCN(C(=O)Nc3cccc(C#N)c3)C2)C1	> 11.4 µM (inactive)	-3.34% (inactive)	5.42% (inactive)	-8.01% (inactive)	> 46 µM (inactive)	inactive	inactive	5.85% (inactive)	14.6%	24.7%	inactive	–	–
CS(=O)(=O)N1CCC2(CCN(c3ccccn3)CC2)CC1	> 11.4 µM (inactive)	-5.04% (inactive)	-12.8% (inactive)	-2.94% (inactive)	> 46 µM (inactive)	inactive	inactive	6.49% (inactive)	5.01%	13.9%	inactive	–	–
c1ccc(-c2cccc(N3CCCC4(CCNCC4)C3)c2)cc1	> 11.4 µM (inactive)	11.2% (inactive)	-11% (inactive)	8.57% (inactive)	> 46 µM (inactive)	inactive	inactive	2.43% (inactive)	-2.04%	1.36%	inactive	–	–
CC(=O)N1CCC[C@@]2(CCN(C(=O)Nc3ccccc3)C2)C1	> 11.4 µM (inactive)	10.4% (inactive)	22.8% (inactive)	-3.7% (inactive)	> 46 µM (inactive)	inactive	inactive	3.44% (inactive)	-12.3%	-5.99%	inactive	–	–
CC(=O)N1CCC2(CC1)CN(C(=O)Nc1cccc(C#N)c1)C2	> 11.4 µM (inactive)	-2.26% (inactive)	4.7% (inactive)	11.4% (inactive)	> 46 µM (inactive)	inactive	inactive	2.51% (inactive)	-2.48%	1.82%	inactive	–	–
N#Cc1cccc(NC(=O)N2CC[C@@]3(CCCN(C(=O)c4cnccn4)C3)C2)c1	> 11.4 µM (inactive)	-6.32% (inactive)	12.8% (inactive)	3.28% (inactive)	> 46 µM (inactive)	inactive	inactive	8.9% (inactive)	14.7%	23.6%	inactive	–	–
Cn1cccc1C(=O)N1CCC2(CCN(C(=O)Nc3cccc(C#N)c3)CC2)CC1	> 11.4 µM (inactive)	-16.2% (inactive)	8.67% (inactive)	-3.46% (inactive)	> 46 µM (inactive)	inactive	inactive	4.21% (inactive)	4.21%	11.6%	inactive	–	–
O=S(=O)(c1ccccc1)N1CCC[C@@]2(CCN(c3ncccn3)C2)C1	> 11.4 µM (inactive)	-0.184% (inactive)	27.1% (inactive)	-4.75% (inactive)	> 46 µM (inactive)	inactive	inactive	4.79% (inactive)	6.87%	13%	inactive	–	–
CC(=O)N1CCC2(CC1)CCN(c1ncccn1)CC2	> 11.4 µM (inactive)	-16.8% (inactive)	-1.48% (inactive)	10.5% (inactive)	> 46 µM (inactive)	inactive	inactive	4.77% (inactive)	8.06%	17.2%	inactive	–	–
Cc1noc(C)c1C(=O)N1CCC2(CC1)CCN(c1ncccn1)CC2	> 11.4 µM (inactive)	16.2% (inactive)	5.74% (inactive)	3.32% (inactive)	> 46 µM (inactive)	inactive	inactive	5.54% (inactive)	6.46%	13.5%	inactive	–	–
N#Cc1ccc(CN2CC[C@@]3(CCCN(C(=O)c4cnccn4)C3)C2)cc1	> 11.4 µM (inactive)	-8.73% (inactive)	1.72% (inactive)	4.34% (inactive)	> 46 µM (inactive)	inactive	inactive	2.06% (inactive)	12.2%	18.2%	inactive	–	–
O=C(c1cccc(F)c1)N1CCC[C@@]2(CCN(c3ccccn3)C2)C1	> 11.4 µM (inactive)	-17% (inactive)	-7.81% (inactive)	-6.48% (inactive)	> 46 µM (inactive)	inactive	inactive	6.88% (inactive)	12.7%	23.1%	inactive	–	–
O=S(=O)(c1ccccc1)N1CCC2(CC1)CN(c1ccccc1)C2	> 11.4 µM (inactive)	3.38% (inactive)	8.23% (inactive)	-6.85% (inactive)	> 46 µM (inactive)	inactive	inactive	4.76% (inactive)	12.5%	18.4%	inactive	–	–
Cn1cccc1C(=O)N1CCC[C@@]2(CCN(c3ncccn3)C2)C1	> 11.4 µM (inactive)	-1.25% (inactive)	-9.56% (inactive)	-1.27% (inactive)	> 46 µM (inactive)	inactive	inactive	1.1% (inactive)	-6.2%	-1.14%	inactive	–	–
O=C(c1ccncc1)N1CCC2(CCCN(c3ccccc3)C2)CC1	> 11.4 µM (inactive)	-3.67% (inactive)	3.61% (inactive)	-3.54% (inactive)	> 46 µM (inactive)	inactive	inactive	6.76% (inactive)	7.52%	17.5%	inactive	–	–
COc1ccc(NC(=O)N2CCCC3(CCN(C(C)=O)CC3)C2)cc1	> 11.4 µM (inactive)	-2.44% (inactive)	11.5% (inactive)	-0.377% (inactive)	> 46 µM (inactive)	inactive	inactive	5.88% (inactive)	10.9%	18.6%	inactive	–	–
CS(=O)(=O)N1CCC2(CC1)CN(c1ccccn1)C2	> 11.4 µM (inactive)	2.96% (inactive)	-0.983% (inactive)	5.22% (inactive)	> 46 µM (inactive)	inactive	inactive	2.99% (inactive)	7.05%	10.2%	inactive	–	–
COC(=O)N1CCC2(CCN(C(=O)Nc3cccc(C#N)c3)CC2)CC1	> 11.4 µM (inactive)	-20.7% (inactive)	4.12% (inactive)	7.14% (inactive)	> 46 µM (inactive)	inactive	inactive	-0.883% (inactive)	12.6%	14%	inactive	–	–
Cc1noc(C)c1C(=O)N1CCC2(CCCN(C(=O)Nc3cccc(C#N)c3)C2)CC1	> 11.4 µM (inactive)	-3.54% (inactive)	-25.9% (inactive)	-0.0853% (inactive)	> 46 µM (inactive)	inactive	inactive	9.42% (inactive)	12.8%	23.7%	inactive	–	–
O=C(Nc1cccc(F)c1)N1CC[C@@]2(CCCN(C(=O)c3csnn3)C2)C1	> 11.4 µM (inactive)	-13.9% (inactive)	20.4% (inactive)	-1.73% (inactive)	> 46 µM (inactive)	inactive	inactive	3.72% (inactive)	12.5%	18.5%	inactive	–	–
COCC(=O)N1CCC[C@@]2(CCN(c3ccccc3)C2)C1	> 11.4 µM (inactive)	-8.85% (inactive)	-13.7% (inactive)	8.14% (inactive)	> 46 µM (inactive)	inactive	inactive	-2.7% (inactive)	17.9%	18%	inactive	–	–
COc1ccc(C(=O)N2CCC[C@@]3(CCN(Cc4ccncc4)C3)C2)cc1	> 11.4 µM (inactive)	-9.73% (inactive)	4.96% (inactive)	2.52% (inactive)	> 46 µM (inactive)	inactive	inactive	5.81% (inactive)	16.4%	25.6%	inactive	–	–
Cn1cccc1C(=O)N1CCC2(CC1)CN(C(c1ccccc1)c1ccccc1)C2	> 11.4 µM (inactive)	14.4% (inactive)	-18.7% (inactive)	-4.09% (inactive)	> 46 µM (inactive)	inactive	inactive	-5.27% (inactive)	-6.77%	-9.88%	inactive	15.8 µM (active)	3.16 µM (active)
O=S(=O)(c1ccccc1)N1CCC2(CCN(c3cccc(-c4ccccc4)c3)CC2)CC1	> 11.4 µM (inactive)	-5.65% (inactive)	-3.11% (inactive)	-8.83% (inactive)	> 46 µM (inactive)	inactive	inactive	5.8% (inactive)	17.8%	24.9%	inactive	–	–
COCC(=O)N1CCC2(CC1)CN(c1ccncc1)C2	> 11.4 µM (inactive)	-2.96% (inactive)	2.67% (inactive)	-1.5% (inactive)	> 46 µM (inactive)	inactive	inactive	2.59% (inactive)	4.76%	11.2%	inactive	–	–
O=S(=O)(c1ccccc1)N1CCC2(CCN(c3ccc(-c4ccccc4)cc3)CC2)CC1	> 11.4 µM (inactive)	1.76% (inactive)	11.9% (inactive)	-10.3% (inactive)	> 46 µM (inactive)	inactive	inactive	5.32% (inactive)	18.6%	22.9%	inactive	inactive	–
CC(=O)N1CCC[C@@]2(CCN(C(c3ccccc3)c3ccccc3)C2)C1	> 11.4 µM (inactive)	-0.322% (inactive)	3.9% (inactive)	-10.9% (inactive)	> 46 µM (inactive)	inactive	inactive	-4.88% (inactive)	-3.73%	-8.87%	inactive	–	–
COCC(=O)N1CCC2(CC1)CN(c1ccccc1)C2	> 11.4 µM (inactive)	-8.7% (inactive)	2.5% (inactive)	10.6% (inactive)	> 46 µM (inactive)	inactive	inactive	4.95% (inactive)	15%	21.1%	inactive	–	–
